Screening data from PubChem.
The list is not random: actives were taken first. Their share in the collection is about 5.7%.
DAX1 inh-1 = DAX1 (NR0B1) inhibitors, primary screen, cell-based, HEK293, Gal4-DAX1, luciferase luminescence; Nuclear receptor subfamily 0 group B member 1 (Homo sapiens), P51843; HEK293 Gal4-DAX1 luciferase reporter; inhibition, % at 6.75 µM; hit rate 0.99% among 340,000; AID 504766, 2011;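 active = inhibition above the mean over all tested compounds plus 3 SD, cut at about 4.2% in these data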;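 also: 0% = DAX1-transfected cells with DMSO and 100% = empty-vector control cells with DMSO; inhibition shows as a rise in luminescence from relieved DAX1 repression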
hcDAF12 agonist = H. contortus DAF-12 nuclear receptor activators, primary screen, cell-based, luminescence, HEK293, lit1-tk-luc reporter; hit rate 1.4% among 370,000; HEK293 hcDAF-12 lit1-tk-luc reporter; 0% DMSO, 100% Δ7-dafachronic acid; activation, % at 6.8 µM;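 active = activation above the mean of all tested compounds plus 3 SD, cut at about 5.5% in these data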;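 also: 100% = response to 3 µM Δ7-dafachronic acid high control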
AHR act = AHR activators, primary screen, cell-based, luminescence, luciferase reporter, human; hit rate 2.5% among 320,000; AHR-responsive luciferase reporter cells; activation, % at 5 µM; Aryl hydrocarbon receptor (Homo sapiens), P35869; in the data active = activation above about 47%;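 also: 0% = vehicle wells and 100% = reference agonist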
ssDAF12 agonist = S. stercoralis DAF-12 nuclear receptor activators, primary screen, cell-based, luminescence, HEK293, GRIP1 co-expression, lit1-tk-luc; Nuclear hormone receptor DAF-12 (Strongyloides stercoralis); HEK293 ssDAF-12/GRIP1 lit1-tk-luc reporter; % of 3 µM dafachronic acid response; activation, % at 6.8 µM; hit rate 1% among 370,000; AID 652126, 2013;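 active = activation above the mean over all tested compounds plus 3 SD, cut at about 0.9% in these data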;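 also: 0% = DMSO-only wells and 100% = 3 µM delta7-dafachronic acid wells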
DAX1 inh-2 = DAX1 (NR0B1) inhibitors on StAR promoter, primary screen, cell-based, luminescence, SF-1 (NR5A1), full-length DAX-1. HEK293T StAR-luciferase reporter, SF-1/DAX-1 repression relief. inhibition, % at 6.8 µM. hit rate 1.1% among 370,000. AID 652010, 2013;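 active = inhibition above the mean over all tested compounds plus 3 SD, cut at about 3.6% in these data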;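 also: 0% = DAX-1 cells with DMSO and 100% = cells lacking DAX-1 with DMSO; higher inhibition means more luminescence from relief of DAX-1 repression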
hgDAF12 agonist = H. glycines DAF-12 receptor agonists, primary screen, cell-based, luminescence, HEK293, GAL4 fusion, UAS-luciferase; HEK293 GAL4-hgDAF12 UAS-luciferase reporter, agonist luminescence; normalized to butyrate control; Nuclear hormone receptor DAF-12 (Heterodera glycines), GAL4 fusion; activation, % at 6.8 µM; hit rate 1.8% among 370,000;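 active = activation above a cutoff set at the mean of all screened compounds plus 3 SD, cut at about 10% in these data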;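 also: 0% = DMSO wells and 100% = sodium butyrate wells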
hgDAF12 ag = H. glycines DAF-12 receptor agonists, confirmation, cell-based, luminescence, HEK293, GAL4-LBD fusion | hit rate 80% among 3,300 | shares compounds with hgDAF12 agonist | HEK293 GAL4-hgDAF12 luciferase reporter, agonist mode; percent of butyrate response | activation, % at 6.8 µM;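 active = mean activation over triplicate wells above the hit cutoff derived from the earlier primary screen, cut at about 11% in these data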;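 also: 0% = DMSO low control and 100% = 2 mM sodium butyrate high control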
LXR ag 2 = LXR agonists, Gal4 luciferase reporter, confirmation, counter-screen for hgDAF-12 agonist project, cell-based, luminescence, HEK293, H. glycines campaign; shares compounds with hgDAF12 agonist; 24 h; activation, % at 6.8 µM; 3,300 tested, under 10 active; AID 743051, 2013;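 active = mean activation of the triplicate above a set limit carried over from the primary screen, none filed active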
Target sequence (P55055 whole entry, looked up, the tested form may be a part): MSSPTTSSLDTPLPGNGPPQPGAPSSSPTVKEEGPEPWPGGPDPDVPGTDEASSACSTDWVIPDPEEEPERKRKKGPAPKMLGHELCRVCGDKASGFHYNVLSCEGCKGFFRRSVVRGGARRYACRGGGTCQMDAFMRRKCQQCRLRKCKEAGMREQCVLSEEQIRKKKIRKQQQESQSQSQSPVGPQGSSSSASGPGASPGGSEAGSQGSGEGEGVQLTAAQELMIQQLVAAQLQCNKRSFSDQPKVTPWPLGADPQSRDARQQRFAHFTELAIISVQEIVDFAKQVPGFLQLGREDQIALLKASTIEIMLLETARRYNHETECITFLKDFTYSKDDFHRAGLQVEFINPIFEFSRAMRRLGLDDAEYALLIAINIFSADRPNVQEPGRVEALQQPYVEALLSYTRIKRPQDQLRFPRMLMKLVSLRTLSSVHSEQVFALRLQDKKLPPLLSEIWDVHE
Active calls of the source: *; / = not tested or not shown.

SMILES	DAX1 inh-1	hcDAF12 agonist	AHR act	ssDAF12 agonist	DAX1 inh-2	hgDAF12 agonist	hgDAF12 ag	LXR ag 2
Cc1cc(C(=O)CSc2ncccn2)c(C)n1-c1cccc(F)c1	2	6.1*	-2	2.3*	4.3*	14*	15*	1
COc1ccc(-c2nc(-c3cccnc3)no2)cc1OC	-1	0	-4	-1	0	2	/	/
Fc1ccccc1-c1nc2ccccc2[nH]1	4.9*	2	15	-1	3	15*	12*	1
CCC(=O)Nc1cccc(NC(=S)NC(=O)c2cc3ccccc3o2)c1	2	5	9	1	2	16*	22*	1
O=c1c(O)c(-c2ccc(O)cc2)oc2cc(O)cc(O)c12	3	2	2	-1	2	15*	5	0
O=C(NCc1cccc(Cl)c1)c1ccc(-c2cccnc2)c2ccoc12	/	-2	/	-2	0	-2	/	/
Cc1ccc(C(=O)CSC2=C(C#N)C(c3ccco3)C3=C(CCCC3=O)N2)cc1 (stereo not drawn)	-3	-1	34	-1	-2	2	/	/
O=C(NC1CCCC1)C1C(c2ccccc2)=Nc2ccccc2N1C(=O)c1ccc(C(F)(F)F)cc1 (stereo not drawn)	/	-1	/	0	0	5	/	/
CC(C)N=C1NN=C(c2ccc(Cl)c(Cl)c2)CS1	/	2	/	-1	3	19*	19*	1
O=C(c1ccc(-c2cccc(Cl)c2Cl)o1)N1CCOCC1	2	4	16	0	4.0*	17*	16*	1
N/C(=N\OC(=O)COc1ccc(Cl)cc1Cl)c1ccncc1	6.2*	5	/	0	4.0*	16*	21*	1
Cc1ccc(NC(=O)NCC2CC2(Cl)Cl)cc1 (stereo not drawn)	2	4	8	0	2	13*	10	0
COc1ccc(OC)c(S(=O)(=O)Nc2ccc(C(=O)Nc3cc(C)on3)cc2)c1	/	0	/	-1	-1	16*	0	0
Cc1c(C(=O)NCCc2ccccc2)oc2ccccc12	2	4	-3	0	3	16*	14*	1
S=C(NCCc1ccc(Cl)cc1)NC1CC1	1	-1	2	-1	0	16*	2	0
CN(C)S(=O)(=O)c1ccc(F)c(C(=O)Nc2ccccc2C(=O)NC2CC2)c1	1	-1	0	-1	0	-1	/	/
Cc1ccc(C(C)(C)NC(=O)C2CCC(=O)N(C3CCCCCC3)C2)cc1 (stereo not drawn)	1	6.0*	7	0	3	13*	14*	0
CCC(=O)N1CCN(c2nc3ccc(Br)cc3s2)CC1	0	0	-7	-2	0	2	/	/
O=C(O)CCC(=O)N1CCN(c2ccc(C(=O)c3ccc(F)cc3)cc2)CC1	-1	-1	1	-1	-1	3	/	/
CCCC(=O)Nc1ccc(NC(=O)c2ccccn2)cn1	2	3	7	1.2*	2	13*	9	0
CN(CCO)C(=O)c1nc[nH]c1C(=O)N1CCN(c2ccccc2)CC1	/	0	/	-1	2	2	/	/
O=C1c2ccccc2-c2nnc(-c3ccc(F)cc3)cc21	7.1*	6.0*	-8	1.4*	2	15*	11*	1
CCNc1nc(C)nc2c1oc1ccccc12	-1	-2	14	-2	0	0	/	/
CNc1nc(-c2ccc3c(c2)CCN3C(=O)c2ccccc2C)cs1	1	1	17	0	1	21*	15*	0
Cc1cc(C)cc(NC(=O)CSCc2cc(=O)n3ccsc3n2)c1	0	0	3	-1	-1	-3	/	/
SMILES	DAX1 inh-1	hcDAF12 agonist	AHR act	ssDAF12 agonist	DAX1 inh-2	hgDAF12 agonist	hgDAF12 ag	LXR ag 2
CNc1ncc(C(=O)c2ccc(Br)cc2)s1	1	2	/	0	3	26*	16*	1
CCOC(=O)C1CN(S(=O)(=O)c2cccs2)c2ccc(CC(=O)OC)cc2O1 (stereo not drawn)	0	-2	2	-1	0	1	/	/
COc1ccc(NC(=O)CSC2CCCCC2)cc1	3	4	0	0	1	23*	15*	0
COc1cc(OC)cc(N(C(=O)CNC(=O)c2ccco2)C(C(=O)NCC2CCCO2)c2ccccc2)c1 (stereo not drawn)	0	-1	3	-1	0	-2	/	/
CCCCN(CC)CCNC(=O)c1cc2c(C)nc3ccccc3c2o1	2	5	23	0	2	17*	1	0
Cc1cc(Br)ccc1OCCCCN1CCCCC1	1	-2	-1	-2	0	2	/	/
O=C(N/C(=C\c1ccccc1)C(=O)N1CCCCC1)c1ccco1	2	-1	-2	-1	0	0	/	/
Cc1nnc(C)n1/N=C/c1ccc(O)cc1	0	0	-4	-1	1	1	/	/
Cn1c(SCC(=O)NCCc2ccccc2)ncc(C(=O)Nc2ccccc2)c1=O	1	4	18	0	0	2	/	/
CN(C)c1cccc(O)c1	0	0	4	0	2	3	/	/
COc1ccc(COc2ccc3ccc(=O)oc3c2)cc1	1	3	-2	0	1	20*	14*	1
CC(C)C(N)c1csc(Nc2nncc3ccccc23)n1 (stereo not drawn)	/	2	/	-1	3	14*	8	0
CCn1cc(C(=O)N2CCc3ccccc32)c(=O)c2cc(S(=O)(=O)N(C)C3CCCCC3)ccc21	0	-2	3	-1	-2	0	/	/
